Experimental findings from ChEMBL document CHEMBL4513216, “Probing the Open Global Health Chemical Diversity Library for Multistage-Active Starting Points for Next-Generation Antimalarials” (ACS Infect Dis, 2020) are described below.

Among all 69,000 compounds or so, about 8,600 (12%) showed an effect of 50% or more. What follows is part of a selection rich in strong results, with near analogues and random picks from the rest.

This assay deals with Plasmodium berghei. Kind of assay: Screen against P. berghei liver stage (PbLuc), transformed with Luciferase, at 10uM. Format: functional, HepG2. The conditions noted are these: tested at 10 uM.
For the compound `Cc1nc(-c2ccsc2)ccc1C(=O)N(C)CC1CC1`, the INHIBITION is given as 27.7%.

With `Cc1nc(C)c(C(=O)N2CCc3[nH]nc(COc4ccccc4)c3C2)s1`, the INHIBITION is reported as 49.5%. For `COCC(=O)N1CCCC2(CCN(c3ccsc3)C2=O)C1` (stereo unspecified) the value was 37%; for `CC1CCN(CC(O)CNc2ccccn2)CC1` (stereo unspecified), 1.62%. In the case of `COc1cccc(CN2CCc3nc(C(N)=O)sc3CC2)c1`, the INHIBITION was 2.41%. Under `Fc1ccc(C2CCCN2Cc2nc(Cc3ccccc3F)no2)cc1` (stereo unspecified) stands 25.8%; under `CN(C)C(=O)Cn1c(C2CC2)c(CN2CCC(O)CC2)c2cccnc21`, -8.58%.

`Cc1cnn(CC2CCCCN2Cc2cc(C)no2)c1` (stereo unspecified): the INHIBITION is 4.245%. Under `CC1CN(C)CCN1C(=O)c1ccn(-c2ccc(F)cc2)n1` (stereo unspecified) stands 56.6%; under `CCOCC1CCCN(C(=O)NCc2cn3c(C)cccc3n2)C1` (stereo unspecified), 21.6%. Consider `Cc1noc(C(C)N2CCN(Cc3ccco3)CC2)n1` (stereo unspecified), for which the INHIBITION was determined as 34.7%. Under `CCc1cc(N(C)Cc2noc(CC(C)C)n2)ncn1` stands 57.6%. As to `COCCN1CCC2(CC1)CC(N1CCOCC1)c1ccc(C)cc12` (stereo unspecified), the INHIBITION is recorded as 48.4%. With `Cc1ncc(-c2ccncc2)c(C2CCN(C(=O)c3ccco3)CC2)n1`, the INHIBITION was -21%.

For `CC(C)c1cc(C(=O)N2CCC3(CC2)c2ccccc2[C@@H](N)[C@@H]3O)cs1`, the INHIBITION is on record as 41.1%.

On to `Cn1cc(S(=O)(=O)NCC(C)(O)c2ccsc2)cn1` (stereo unspecified), for which the INHIBITION is on record as 16.3%. Under `CCS(=O)(=O)N1CCn2cc(CN(C)Cc3ccco3)nc2C1` stands 47.4%; under `COc1ccc2c(c1)C(C(=O)N(C)CCn1ccnc1C)CC(=O)N2` (stereo unspecified), 13.7%. For `CCN1CCN(C2CCN(CC(=O)NCC(F)(F)F)CC2)C1=O` the value was -3.2%. Under `O=C(N[C@@H]1CN(c2ncccn2)C[C@@H]2CCCO[C@@H]21)c1cccnc1` stands 4.61%. With `Cc1cc(C)c(S(N)(=O)=O)cc1C(=O)NCCN1CCCCC1`, the INHIBITION is 42.1%. For `O=C(NCCCn1cccn1)C1COCC(=O)N1Cc1ccccc1` (stereo unspecified) the value was 49%. Under `COCC(NC(=O)c1cc[nH]n1)c1cccc(C(F)(F)F)c1` (stereo unspecified) stands 42.6%. For `O=C(c1ccccn1)N1CCC(Cc2cnc3[nH]ccc3c2)CC1`, the INHIBITION is -12.2%. With `Cn1cc(-c2cnc(N3CCCC3)nc2)cc1C(=O)O`, the INHIBITION was -50.8%. In the case of `Cc1nc(N2CCC(C(O)c3nccn3C)CC2)c2cccnc2n1` (stereo unspecified), the INHIBITION worked out at -11.6%. For `OCC1(O)CCCN(Cc2noc(-c3ccccc3)n2)C1` (stereo unspecified) the value was 9.41%; for `COc1ncccc1C(=O)Nc1cccc(C[S+](C)[O-])c1C` (stereo unspecified), -32.2%; for `COc1ccc(C[C@H]2CN(C(=O)c3ncccn3)CC[C@@H]2OC)cc1`, 27.2%.

Regarding `Cn1cc(NC(=O)CNC(=O)N2CCN(c3ccc(Cl)cc3)CC2)cn1`, the INHIBITION was determined as 28.5%. For `O=C(c1cnccn1)N1C[C@@H]2[C@@H](C1)OCC(=O)N2CC1CCCC1` the value was 91.9%; for `CS(=O)(=O)CCCSc1n[nH]c(-c2ccc3c(c2)CCC3)n1`, -18.8%; for `Cc1csc(C(=O)NCCN2CCC(c3cccs3)CC2)c1`, 68.2%. Turning to `CCOc1cccc(C(C(=O)O)N(C)Cc2cc(C)no2)c1` (stereo unspecified), the INHIBITION was -24.6%. With `O=C(N1CCCO1)[C@@]12CCO[C@@H]1CCN(Cc1ccc(F)cc1)C2`, the INHIBITION is reported as -47.8%. Under `CN1CCN(C(=O)Cc2cccc(F)c2)Cc2cccnc21` stands -3.19%; under `Cc1ccc(S(=O)(=O)NCCNC(=O)c2cncnc2C)cc1`, 78.1%; under `CC(C)c1nnc(NC(=O)CCc2cc(F)ccc2F)[nH]1`, 53.3%. Under `CC(C)N[C@@H]1CO[C@H](CNC(=O)c2ccccc2)[C@H]1O` stands -6.23%; under `CC(=O)NCc1ccc(C(=O)N2CCCC2c2c(C)nn(C)c2C)o1` (stereo unspecified), -55.4%; under `CN1CCN(CCOc2ccc(NC(=O)c3ccoc3)cc2)CC1`, -6.99%. Regarding `c1ccc(Cn2cc(CNc3ncnc4c3CCNCC4)cn2)cc1`, the INHIBITION stood at 23.6%. Under `Cc1cc(N2CCC(O)(CN(C)C(=O)CCCN)C2)c2cnccc2n1` (stereo unspecified) stands -16.8%; under `COC(=O)CCN(C)C(=O)c1ccc(-c2cscn2)cc1`, 67.3%. In the case of `CCC(Nc1cccc(Oc2ccccn2)c1)C(N)=O` (stereo unspecified), the INHIBITION amounted to 62%. Under `COc1ccc(Nc2nc(N)c(C(C)=O)s2)cc1OC` stands 27.5%; under `Cc1noc(C)c1S(=O)(=O)NC(=O)COc1ccc(C(C)C)cc1`, 4.1%; under `Cc1ccc(C(=O)N2CCCC(n3cccn3)C2)cc1S(C)(=O)=O` (stereo unspecified), 23.95%. Under `CN(Cc1cccc(-n2cccn2)c1)C(=O)c1ccnc(N)c1` stands 21.2%; under `Cn1cnc(S(=O)(=O)NCCCN2CCCC2=O)c1Cl`, 4.71%; under `CC(=O)N1CCO[C@@H]2CN(Cc3cccc(Cl)c3)C[C@@H]2C1`, 39.4%. Under `CN(C)S(=O)(=O)CCCN1CCc2c(ncn2C2CC2)C1` stands 33.7%; under `CN(C)S(=O)(=O)c1ccc(CN2CCCC2c2cccs2)o1` (stereo unspecified), 22.3%. As for `CN(Cc1ccsc1)C(=O)c1nc(N2CCCCC2)ncc1Cl`, the INHIBITION is on record as 26.7%. For `CC(C)CCN1CCc2nc(N3CCOCC3)nc(NC(C)C)c2C1` the value was 70.2%; for `c1csc(CN2CCc3nc(N4CCOCC4)nc(NC4CC4)c3C2)n1`, 57.1%. For `CC1=C(C(=O)N(C)Cc2noc3c2CCCC3)C(C)NC(=O)N1` (stereo unspecified) the value was 11.8%; for `O=S(=O)(c1cnccc1N1CCN(CCO)CC1)N1CCCCC1`, 8.38%. As to `CCc1cc(CNC(=O)N(C2CC2)C(C)c2ccco2)on1` (stereo unspecified), the INHIBITION turned out to be 3.3%. For `CN(CCc1ccncc1)CCc1nccs1` the value was 79.5%; for `c1cnc(NCc2nnn3c2CN(Cc2ccsc2)CCC3)nc1`, 39.8%; for `Cc1ccccc1OCCN1CCCC(c2cc(C(N)=O)[nH]n2)C1` (stereo unspecified), 23.5%. For `O=C(NCC1(O)CCSCC1)c1ccoc1` the value was -2.04%; for `Cn1nc(Br)c2c(NCCS(N)(=O)=O)ncnc21`, 36.4%. For `CN(Cc1cccnc1)C1CC2(CCN(C(=O)c3cscn3)CC2)C1` the value was -18.5%; for `Cc1nn(C)c2nc(N(C)CCN(C)C)sc12`, 39.1%. Regarding `CC1CCN(C(=O)[C@@H]2C[C@@H]3CCN(Cc4nccs4)C[C@H]3O2)CC1`, the INHIBITION is on record as 53.9%.

Regarding `COCCC(=O)N1CCC(c2ncncc2-c2ccnc(N)c2)C1` (stereo unspecified), the INHIBITION was 0.696%.

On to `Cn1cc(CN2C[C@H]3CCC[C@@]3(COc3cccnc3)C2)cn1`, for which the INHIBITION was 52.1%. Under `Cc1noc([C@@]23CCO[C@@H]2CCN(Cc2scnc2C)C3)n1` stands 18.6%. Consider `Cc1cc(N2CCN(C(=O)c3cc(Cl)c[nH]3)CC2)nc(N)n1`, for which the INHIBITION was determined as 50.1%.

Consider `CC(=O)N1[C@@H](C(=O)NCC2CC2)C[C@@H]2CN(Cc3nccs3)C[C@@H]21`, for which the INHIBITION came to 39.5%. Under `CCc1cc(=O)[nH]c(-n2nc(C3CC3)cc2NC(=O)C2CC2)n1` stands 91%; under `CCc1nc(CN(C(C)=O)C2CCN(Cc3cnc(C)cn3)C2)no1` (stereo unspecified), 12.4%. Under `CC(C)(C)C(=O)Cn1nc(C2CC2)cc(C(F)(F)F)c1=O` stands 77.6%. For `Cc1ccsc1C(CNC(=O)c1cc(=O)c2ccccc2[nH]1)N(C)C` (stereo unspecified) the value was -38.6%; for `CCN1CC(c2ccccc2)CC2(CCN(Cc3ncc[nH]3)CC2)C1` (stereo unspecified), 42.1%; for `CCC(O)CN1CCN(C(=O)c2cnc3n[nH]c(C)c3c2)CC1` (stereo unspecified), 12.7%. On to `N#Cc1ccc(OCCN2CCn3c(nnc3C3CC3)C2)cc1`, for which the INHIBITION is listed as 11.2%. `Cc1cccc(CN2CCC3(CC2)NC(=O)CC3c2ccccc2)n1` (stereo unspecified): the INHIBITION is given as 37.1%. For `O=C(NCC1CCOC1)Nc1ccc(Oc2cccc(F)c2)nc1` (stereo unspecified) the value was -8.15%; for `CCC(C(=O)NCC1=CCCN(C)C1)c1ccccc1` (stereo unspecified), 0.348%; for `Cc1nc(C)c(CC(=O)Nc2nnc(C)s2)c(=O)[nH]1`, 20.1%.

With `Cc1cc(C)n(CCCN(C)C(=O)CN2CC3(CCNCC3)OC2=O)n1`, the INHIBITION is reported as 25.8%. For `COCC(=O)N1CCCC2(CCN(c3cncnc3)C2=O)C1` (stereo unspecified) the value was 25.2%; for `Cc1cccc(CN2C(=O)CO[C@@H]3CN(CCO)C[C@H]32)c1`, -9.76%. In the case of `CCOc1ccc(N2CCCN=C2NC(=O)c2ccccc2C)cc1`, the INHIBITION is on record as -11.5%. Under `CC(C)CC(C)N(C)C(=O)CCn1cccn1` (stereo unspecified) stands 64%; under `CC(NC(=O)N1CCCN(C)CC1)c1ccc(S(N)(=O)=O)cc1` (stereo unspecified), -5.22%; under `CN(CCC#N)C(=O)Cn1nnnc1C(C)(C)C`, 61.9%. For `Cc1ccc(C(=O)N2CCCC(c3nncn3C)C2)c(C)c1` (stereo unspecified) the value was 45.1%; for `COc1cnc(N2C[C@@H](CN3CCOCC3)[C@@H](CO)C2)nc1`, -35%. For the compound `CCn1ccnc1CNc1nccc(-c2cn(C)nc2C)n1`, the INHIBITION is -67.9%.

For `CCc1ncnc(N2CCOCC2CCO)c1F` (stereo unspecified), the INHIBITION amounted to 6.94%.

Turning to `COCC(=O)N1CCCC(COc2ccccc2C)C1` (stereo unspecified), the INHIBITION is given as -4.37%. `CNCc1ccc(OCc2ccc3c(c2)OCCO3)cc1`: the INHIBITION is reported as -0.621%. With `Cc1ccc(CN2CCC3(CCC3NC(=O)c3ccn(C)c3)CC2)s1` (stereo unspecified), the INHIBITION is -6.39%. Under `CC(=O)NCc1nn(C)c2c1CN(Cc1ccsc1)C2` stands 69.7%. Regarding `CNC(=O)C(C)(C)N1CCC[C@H]1C(=O)NCCN(C)C`, the INHIBITION turned out to be 49.4%. Take `Cc1sc(C(=O)O)cc1S(=O)(=O)Nc1c(F)cccc1-n1cccn1`: the INHIBITION is -28.8%.

As for `CC(C)CC(O)C1CCN(Cc2ccc(N(C)C)nc2)CC1` (stereo unspecified), the INHIBITION stood at 10.6%.

With `CCn1nc(CNC(=O)C2CCCN(C(=O)COC)C2)c2ccccc21` (stereo unspecified), the INHIBITION is reported as 10.5%. For the compound `COC(=O)C1CN(Cc2ccn(-c3ccc(F)cc3)n2)C[C@@H](C)O1` (stereo partly specified), the INHIBITION is recorded as 16%. For `COC[C@H]1CNC(=O)[C@@H]2CCN(Cc3ccc(F)cc3)CC[C@H]12` the value was 34.4%; for `COCc1nc(C(=O)N2CCCC2c2cccs2)cs1` (stereo unspecified), 42%. For `C[C@]1(O)CN(CCO)CC[C@@H]1Oc1cccc(F)c1` the value was 59%.
